This note sets out measurements from PubChem BioAssay AID1211 (NMMLSC, 2008).

A number with no mark means an inactive call. The source made the active and inactive calls. How the calls were made is not given here.

In this assay the target is Estrogen receptor (Homo sapiens) (UniProt P03372). Nature of the assay: ERalpha ligand binders by competition, primary screen, cell-based, Cos7 ERalpha-GFP, flow cytometry (AID 1211).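 Further: 0% = DMSO vehicle wells and 100% = no E2-Alexa633 signal left.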 The following applies: fluorescent ligand competition, at 10 µM, hits give high values.
Sequence of Estrogen receptor (Homo sapiens) (P03372 whole entry, looked up): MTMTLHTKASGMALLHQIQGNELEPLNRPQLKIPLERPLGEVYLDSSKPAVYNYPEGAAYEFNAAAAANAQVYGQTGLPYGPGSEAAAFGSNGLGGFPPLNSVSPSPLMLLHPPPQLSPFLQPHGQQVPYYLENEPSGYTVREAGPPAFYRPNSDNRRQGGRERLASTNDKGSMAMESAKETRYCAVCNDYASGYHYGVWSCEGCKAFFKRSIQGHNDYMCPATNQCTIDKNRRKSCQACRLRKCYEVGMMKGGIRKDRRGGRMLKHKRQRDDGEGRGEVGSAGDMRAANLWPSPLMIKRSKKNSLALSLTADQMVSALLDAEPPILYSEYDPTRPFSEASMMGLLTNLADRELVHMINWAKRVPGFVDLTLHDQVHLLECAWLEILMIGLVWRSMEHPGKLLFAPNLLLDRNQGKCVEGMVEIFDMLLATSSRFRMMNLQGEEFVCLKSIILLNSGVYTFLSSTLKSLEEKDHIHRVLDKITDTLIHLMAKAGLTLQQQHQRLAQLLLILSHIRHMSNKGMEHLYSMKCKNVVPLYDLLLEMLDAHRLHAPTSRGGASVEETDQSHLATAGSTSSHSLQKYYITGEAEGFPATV
In the case of `COc1ccc(C2(CN)CCCC2)cc1OC`, the inhibition of ligand binding is 2%.
Then `O=C(O)c1cccc2c1NC(c1cccc([N+](=O)[O-])c1)C1CC(Sc3ccccc3[N+](=O)[O-])C(Cl)C21` (stereo unspecified), with 62%.
Then `CC1(C)CC(CCNCc2ccc3c(c2)OCO3)(Cc2ccccc2)CCO1` (stereo unspecified), with 0%; and `N=c1c[n+](CCc2ccc(O)cc2)[n-]o1`, with 7%; and `CCOc1ccccc1N1C(=O)NC(=O)C(CCc2ccncc2)(CCc2ccncc2)C1=O`, with 59%.
The same measure for `COc1ccc2[nH]cc(CCN=C(N)N)c2c1`: 1%.
As for `C[C@H]1CCC[C@@H](O)CCC/C=C/c2cc(O)cc(O)c2C(=O)O1`, the inhibition of ligand binding was 67% (active).
For the compound `NC(=O)c1ccc(N=Nc2c(O)[nH]c(=O)[nH]c2=O)cc1`, the inhibition of ligand binding is 28%.
The same measure for `COc1cc2c(cc1OC)CC(C)(C)NC2`: 3%.
The same measure for `CC(=O)c1ccc2c(c1)C1C(Cl)C(Sc3ccccc3[N+](=O)[O-])CC1C(c1ccccc1)N2` (stereo unspecified): 69% (active).
Then `CC(=O)c1ccc2c(c1)C1C(Cl)C(Sc3ccccc3[N+](=O)[O-])CC1C(c1ccccc1[N+](=O)[O-])N2` (stereo unspecified), with 79% (active); and `O=C(O)c1ccc2c(c1)C1C(Cl)C(Sc3ccccc3[N+](=O)[O-])CC1C(c1cccc([N+](=O)[O-])c1)N2` (stereo unspecified), with 0%.
Regarding `CC(=O)c1ccc2c(c1)C1C(Cl)C(Sc3ccccc3[N+](=O)[O-])CC1C(C(=O)O)N2` (stereo unspecified), the inhibition of ligand binding was 0%.
As to `O=C(O)c1cccc2c1NC(C(=O)O)C1CC(Sc3ccccc3[N+](=O)[O-])C(Cl)C21` (stereo unspecified), the inhibition of ligand binding was 0%.
Then `CCNCC1(c2ccc(OC)c(OC)c2)CCCC1`, with 17%.
The same measure for `Cc1ccc2c(c1Cl)NC(C(=O)O)C1CC(Sc3ccccc3[N+](=O)[O-])C(Cl)C21` (stereo unspecified): 0%; for `COc1ccc(C2(CN)CCCC2)cc1`: 21%.
Then `COc1ccc(CC2NCCc3cc(OC)c(OC)cc32)cc1OC` (stereo unspecified), with 7%; and `O=C1C2CCN(CC2)C1Cc1ccc(O)cc1` (stereo unspecified), with 0%.
With `Cc1ccc(S(=O)(=O)Cc2ccc(C(=O)N3CCC4(CC3)OCCO4)o2)cc1`, the inhibition of ligand binding is 31%.
As to `COc1ccc(Cn2c(N)c(C(=O)NCc3ccco3)c3nc4ccccc4nc32)cc1`, the inhibition of ligand binding was 26%.
